Assay outcomes deposited in PubChem BioAssay by several laboratories.
Most compounds without a hit are left out; they make up all but 2.4% or so of the library.
Platelet DG rel: platelet dense granule release activity. 300,000 tested, 0.22% active. inhibition, %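 (compounds screened at 7.5 µM in platelet-rich plasma)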. human platelet-rich plasma, SFLLRN dense granule ATP release, luminescence;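 active means mean replicate score, as percent of positive control, at or above 50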
SENP7 inh: blocks the human protease SENP7. Q9BQF6. recombinant SENP7, Z-RLRGG-aminoluciferin luminescence, 40 min. inhibition, % at 5 µM. 330,000 tested, 1.5% active. AID 434973;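 active means inhibition above about 50% at the single test dose, limit read from the data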;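 further: plate controls were DMSO with enzyme for no effect and no enzyme buffer wells for full effect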
Target sequence (Q9BQF6 706-1050 limits assumed): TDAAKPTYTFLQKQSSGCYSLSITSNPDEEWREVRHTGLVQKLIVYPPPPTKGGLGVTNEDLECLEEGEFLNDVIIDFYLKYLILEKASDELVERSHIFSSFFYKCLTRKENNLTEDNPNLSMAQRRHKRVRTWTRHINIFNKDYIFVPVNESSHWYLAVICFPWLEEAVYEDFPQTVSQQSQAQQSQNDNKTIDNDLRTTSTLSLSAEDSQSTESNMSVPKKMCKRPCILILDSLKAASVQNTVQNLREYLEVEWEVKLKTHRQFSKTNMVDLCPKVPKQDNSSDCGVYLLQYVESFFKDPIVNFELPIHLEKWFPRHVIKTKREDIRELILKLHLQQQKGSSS
SENP8 block-1: inhibitors of human SENP8 protease; 360,000 tested, 0.64% active; inhibition, % at 20 µM; Q96LD8; recombinant SENP8, Nedd8 substrate fluorescence; AID 602440; in the data active means inhibition mostly above about 40%, no sharp cut-off; inactive means mostly below about 27%
Target sequence (Q96LD8 whole entry, looked up): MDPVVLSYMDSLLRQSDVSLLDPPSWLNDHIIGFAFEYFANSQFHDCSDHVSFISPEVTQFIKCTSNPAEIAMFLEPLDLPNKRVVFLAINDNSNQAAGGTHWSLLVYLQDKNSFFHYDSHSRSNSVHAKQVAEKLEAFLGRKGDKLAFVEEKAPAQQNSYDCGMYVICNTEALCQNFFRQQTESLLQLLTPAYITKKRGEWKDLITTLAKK
SENP8 block-2: inhibitors of human SENP8 protease. Q96LD8. purified SENP8, Z-RLRGG-aminoluciferin cleavage, luminescence. inhibition, % at 10 µM. 330,000 tested, 1.2% active. AID 2540; in the data active means inhibition above about 50%
SENP6 inh: SENP6 protease inhibition; Recombinant SENP6 catalytic domain, aminoluciferin luminescence; inhibition, % at 10 µM; 330,000 tested, 1.8% active; AID 2599;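 active means inhibition above about 50% at the single tested dose, limit read from the data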;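 further: plate controls were DMSO wells with enzyme for no effect and DMSO wells lacking enzyme for full effect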
SENP8 conf-1: confirmation of human SENP8 protease inhibitors; shares compounds with SENP7 inh; Recombinant SENP8, Z-RLRGG-aminoluciferin luminescence, 60 min; inhibition, % at 12.5 µM; 6,200 tested, 40% active; AID 488912;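 active means mean inhibition across replicates above about 50%, limit read from the data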
SENP6 confirm: confirmation of human SENP6 protease inhibitors | shares compounds with SENP7 inh | recombinant SENP6, Z-RLRGG-aminoluciferin luminescence | inhibition, % at 12.5 µM | 6,200 tested, 58% active | AID 488915
SENP7 conf: confirmation of human SENP7 protease inhibitors; 6,200 tested, 69% active; recombinant SENP7, Z-RLRGG-aminoluciferin luminescence, 40 min; shares compounds with SENP7 inh; inhibition, % at 12.5 µM
Casp3 SENP sel: selectivity test for SENP inhibitors: human caspase-3 inhibition; 6,200 tested, 60% active; AID 488918; purified caspase-3, Z-DEVD-aminoluciferin luminescence, 60 min; inhibition, % at 12.5 µM; shares compounds with SENP7 inh;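 active means mean inhibition above about 50%, limit read from the data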;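 further: plate controls were enzyme with DMSO for no effect and wells without caspase-3 for full effect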
Luc interf: luminescence interference (SENP counter-screen) | shares compounds with SENP7 inh | Pre-incubated SENP8/Z-RLRGG-aminoluciferin, luciferase luminescence interference | inhibition, % at 12.5 µM | 6,200 tested, 39% active | AID 488919;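 active means mean inhibition above about 50% when retested at one dose, limit read from the data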;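 further: plate controls were DMSO wells with completed reaction for no effect and substrate without enzyme for full effect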
SENP8 conf-2: SENP8 (human) inhibition, single concentration confirmation; AID 624319; shares compounds with SENP8 block-1; inhibition, % at 25 µM; purified SENP8, Nedd8-AMC/pro-Nedd8 cleavage fluorescence, 30 min; 1,400 tested, 15% active; in the data active means inhibition mostly above about 39%, no sharp cut-off; inactive means mostly below about 34%
* marks the source's active call; other numbers are inactive results; . = no result shown.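 How the source made its calls, unless noted: active means mean inhibition above about 50% in the one-dose retest (limit read from the data); inactive means the rest.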

SMILES	Platelet DG rel	SENP7 inh	SENP8 block-1	SENP8 block-2	SENP6 inh	SENP8 conf-1	SENP6 confirm	SENP7 conf	Casp3 SENP sel	Luc interf	others
Cn1c(N)c(C(=O)COC(=O)CNC(=O)c2ccccc2F)c(=O)n(C)c1=O	.	-4.2	13.1	-16.9	-22.0	.	.	.	.	.
COC(=O)c1cn(-c2nc3ccccc3s2)nn1	.	.	-7.7	.	.	.	.	.	.	.
COc1cccc(NC(=O)Nc2nnc(COCCO)s2)c1	.	.	3.1	.	.	.	.	.	.	.
COc1ccccc1N1C(C)=CC(=C(C#N)c2nc3ccccc3s2)C=C1C	-2.2	3.6	66.8*	3.4	61.1*	16.4	21.3	17.1	9.8	7.1	SENP8 conf-2=41.0
CCOC(=O)c1nn(-c2ccc(C)c(C)c2)c(=O)c2c(N)scc12	2.7	8.9	60.4*	3.4	50.6*	-5.7	2.9	-5.0	6.9	-0.5	SENP8 conf-2=48.6*
O=C(NNc1cc(N2CCOCC2)nc(N2CCOCC2)n1)c1ccc([N+](=O)[O-])cc1	4.0	52.2*	70.0*	46.9	82.8*	19.1	56.1*	35.1	4.4	-1.3	SENP8 conf-2=44.3*
O=[N+]([O-])c1nn(-c2ccc3c(c2)OCCO3)n(O)c1=NCc1ccc(F)cc1Cl	10.8	64.5*	51.7*	10.6	50.3*	4.6	20.3	28.2	9.5	6.5	SENP8 conf-2=21.1
CCOC(=O)C1C2C=CC3(CN(Cc4cccs4)C(=O)C13)O2 (configuration not stated)	-0.2	-4.8	45.0*	1.6	-1.4	.	.	.	.	.	SENP8 conf-2=6.3
c1cncc(-c2nc(-c3ccc4c(c3)OCO4)cs2)c1	-8.7	68.8*	-103.8	49.9	73.1*	44.4	69.3*	87.3*	61.4*	13.3
CC(=O)Nc1ccc(NC(=O)COc2cc(O)c3c(c2)OC(C)(C)CC3=O)cc1	-2.2	5.2	40.8*	-7.9	-8.1	.	.	.	.	.	SENP8 conf-2=11.8
O=C(/C=C/c1ccccc1)Nc1scc(-c2ccccc2)c1C(=O)O	-1.6	.	-3.3	.	.	.	.	.	.	.
CCC(C)[C@H](NC(=O)Nc1ccc(S(N)(=O)=O)cc1)C(=O)O (some centres not stated)	0.0	-12.5	9.6	-10.3	-18.7	.	.	.	.	.
CC(NC(=O)COC(=O)c1ccc([N+](=O)[O-])s1)c1ccccc1 (configuration not stated)	-2.9	40.6	40.8*	61.8*	75.5*	23.0	46.3	2.7	-8.7	-6.7	SENP8 conf-2=80.7*
CN(C)C(=O)COc1ccc(S(=O)(=O)c2ccc(OCC(=O)N(C)C)cc2)cc1	-11.0	-5.2	11.7	6.4	-2.0	.	.	.	.	.
Cc1cc(SCC(=O)NN)c2cc(Br)ccc2n1	-2.3	-6.0	19.9	0.1	27.1	.	.	.	.	.
O=C(Nc1ccnc(=O)[nH]1)c1sc2ccccc2c1Cl	-1.2	54.0*	-78.5	52.2*	74.3*	1.6	-2.3	6.8	11.1	4.2
Cc1cc(C)c(C)c(S(=O)(=O)NCc2ccc(C(=O)N3CCCCC3)cc2)c1C	-6.2	-4.8	42.0*	1.2	-5.5	.	.	.	.	.	SENP8 conf-2=7.5
CN(C)c1ccc(N/C=C/C(=O)c2ccco2)cc1	67.7*	95.5*	45.0*	90.3*	96.0*	1.3	94.1*	100.6*	95.2*	31.1	SENP8 conf-2=12.8
COc1ccc2oc(C(=O)N3CCN(C(c4ccccc4)c4ccccc4)CC3)c(C)c2c1	1.3	-16.5	-21.4	-8.9	-11.6	.	.	.	.	.
CC(NC(=O)C1CCN(S(=O)(=O)c2cccs2)CC1)c1cccc(Cl)c1 (configuration not stated)	.	6.9	9.9	3.1	8.2	.	.	.	.	.
O=C(CSc1ncccc1-c1nc2ccccc2[nH]1)NCc1ccco1	0.8	-2.3	-247.2	7.2	10.5	.	.	.	.	.
O=C(/C=C/Nc1ccc(Oc2ccccc2Cl)cc1)c1ccco1	-0.9	23.8	-274.0	29.0	44.5	.	.	.	.	.
Brc1cccc(/C=N/Nc2nc(N3CCCCC3)nc(N3CCCCC3)n2)c1	5.3	5.8	.	6.4	-9.0	.	.	.	.	.
CCN1C(=O)CC(NC2CCN(C(=O)c3ccc(F)cc3)CC2)C1=O (configuration not stated)	-45.0	5.7	6.2	3.9	-13.3	.	.	.	.	.
COc1ccc(-c2cc(=O)n(-c3ccc([N+](=O)[O-])cc3)[nH]2)cc1	-1.8	47.8	86.9*	79.3*	92.0*	11.1	28.9	40.9	-3.3	7.8	SENP8 conf-2=24.5
SMILES	Platelet DG rel	SENP7 inh	SENP8 block-1	SENP8 block-2	SENP6 inh	SENP8 conf-1	SENP6 confirm	SENP7 conf	Casp3 SENP sel	Luc interf	others
Cc1nc(COC(=O)c2cc(O)c3ccccc3c2O)cs1	8.4	.	-359.8	.	.	.	.	.	.	.
CCOC(=O)N1CCN(C(=O)c2ccc(CS(=O)c3ccccc3)o2)CC1 (configuration not stated)	5.8	-4.8	9.1	14.1	-5.8	.	.	.	.	.
COc1ccc(/C=N/NC(=O)c2nn(-c3ccc(Cl)cc3)c(=O)c3c(N)scc23)cc1	0.3	14.7	48.9*	18.4	60.7*	-1.3	45.8	-0.5	27.6	-2.0	SENP8 conf-2=61.1*
Cc1ccc(N2C(=O)c3cccc4cccc(c34)C2=O)cc1	-1.8	-8.2	-12.9	-2.2	-19.9	.	.	.	.	.
O=c1cc(-c2ccc(O)cc2)oc2cc(O)c([C@@H]3O[C@H](CO)[C@@H](O)[C@H](O)[C@H]3O)c(O)c12	.	6.3	44.7*	-2.2	-19.6	.	.	.	.	.	SENP8 conf-2=9.6
COc1cc(O)c(CC=C(C)C)c(O)c1C(=O)CCc1ccc(O)cc1	2.8	12.3	54.2*	69.6*	77.4*	41.4	77.2*	82.9*	-2.1	3.9	SENP8 conf-2=19.0
FC(F)(F)c1nc2nc(Cl)c(Cl)nc2[nH]1	.	.	-239.9	.	.	.	.	.	.	.
Cc1ccc(N=C/C(C(=O)C(F)(F)F)=C(\O)c2ccco2)cc1Cl	-2.6	58.6*	-245.7	37.3	67.6*	-6.0	0.2	38.8	18.2	54.1*
O=C1Cc2ccccc2C(=O)N1CCc1ccccc1	-4.1	87.4*	98.0*	94.9*	97.2*	85.9*	95.8*	86.4*	96.2*	11.6	SENP8 conf-2=88.3*
Nc1c(C(=O)Nc2ccc(Cl)c(C(=O)O)c2)sc2nc3c(cc12)CCCC3	7.2	-4.9	-389.0	-9.8	-10.3	.	.	.	.	.
COc1ccc(S(=O)(=O)Oc2ccc3cccc(N)c3c2)cc1	-18.8	46.8	56.5*	83.8*	86.1*	-0.2	14.9	12.1	5.6	-3.0	SENP8 conf-2=32.8
C=C(C)C1CC=C(C)/C(=N/NC(=O)COc2ccccc2Cl)C1 (configuration not stated)	1.4	0.1	11.7	-1.7	0.8	.	.	.	.	.
